The results in this text go back to PubChem BioAssay AID1578 (Sanford-Burnham Center for Chemical Genomics, 2009).

Out of some 290,000 compounds screened, about 3,000 (1%) were called active. For the sample, actives were picked, then their nearest neighbours and some compounds at random. Unmarked numbers belong to inactive results. Rule as the data show it: active = inhibition mostly above about 36% (no sharp cut-off); inactive = mostly below about 34%.

The experiment can be described thus: inhibition of NOD1-driven NF-kB reporter – cell-based, luminescence, uHTS, primary screen (AID 1578).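 Also: HEK-293T reporter cells stimulated with the NOD1 agonist gamma-tri-DAP.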 Particulars: NOD1-driven NF-kB luciferase reporter cells, at 4 µM, hits give high values.
As for `CN(CC(=O)Nc1ccccc1Cl)C1CCCCC1`, the inhibition was -46.1%.
The result for `CCn1c2ccccc2c2cc(/C=N/NC(=O)c3ccc(O)cc3)ccc21` reads 32.8%; that for `O=C(NC(=S)N(CCc1ccccc1)CCc1ccccc1)c1ccco1`, 97.6% (active); that for `COc1cc(C(=O)N/N=C/c2ccc3c(c2)c2ccccc2n3C)ccc1O`, 32.9%.
Regarding `O=C(O)c1ccc(N/N=C/c2c(F)cccc2Cl)cc1`, the inhibition is 26.1% (active).
The result for `CCNc1nc(NC(C)C)nc(Oc2ccc(/C=N/O)cc2)n1` reads -10.5%; that for `COc1ccc(C(=O)N/C(=C\c2ccccc2)C(=O)Nc2ccc(C(=O)O)cc2)cc1`, 0.4%; that for `Cc1ccc(CNC(=O)CCS(=O)(=O)c2cc3c(cc2Cl)NC(=O)CO3)o1`, -10.7%.
As to `Cc1ccc(C(=O)CSc2nnc3c4ccccc4nc(Cc4ccccc4)n23)cc1`, the inhibition is -10.1%.
For `O=S(=O)(Nc1cc(Sc2ncn[nH]2)c(O)c2ccccc12)c1ccccc1`, the inhibition is -1.5%.
Take `CN(C)S(=O)(=O)c1ccc(Cl)c(NC(=O)COC(=O)CN2C(=O)C3CCCCC3C2=O)c1` (stereo unspecified): the inhibition was -45.6%.
The result for `O=C(O)CSc1c2c(nc3cc(C(=O)NCCN4CCOCC4)ccc13)CCC2` reads 91.8% (active).
The result for `N#Cc1c(-c2ccccc2)cc(-c2ccccc2)nc1SCCC(=O)O` reads 3.1%.
Turning to `Clc1ccc(CSc2ncccn2)cc1`, the inhibition is -34.4%.
Take `CN(C)Cc1ccc(F)cc1Sc1ccc(Cl)cc1Cl`: the inhibition was -13.9%.
With `COc1ccc2c(C)cc(SCC(=O)Nc3cccnc3Cl)nc2c1`, the inhibition is -12.9%.
The result for `N#CC(C#N)=c1ccc2c(c1)N1C3=C(CCCC3)CC3CCCCC31N=2` (stereo unspecified) reads 7%; that for `CCOC(=O)N/N=C/c1c(C)c(C(=O)c2ccc(F)cc2)n2ccccc12`, 48.9% (active); that for `Cc1nn(-c2nc3ccccc3[nH]2)c(N)c1-c1ccccc1`, -44.1%.
The result for `COc1ccc(CNC(=O)CCC(=O)N2CC(C)Oc3ccccc32)cc1` (stereo unspecified) reads -16.3%; that for `COc1ccc(C(=O)/C=C/c2cc(OC)c(O)c(OC)c2)c(F)c1`, 93.6% (active); that for `O=c1c[n+]([O-])c2ccccc2n1OCc1ccccn1`, 0.2%.
The result for `CC1CCN(CCCNC(=O)c2ccc3c(Cl)c4c(nc3c2)CCCC4)CC1` reads 0.2%; that for `Cc1ccc(CN2C3=NCCCN3c3ccccc32)cc1`, -29.5%.
`COc1ccc(CCNC(=O)c2ccc3c(c2)N(Cc2ccc(C)cc2)CCS3)cc1OC`: the inhibition is 8.4%.
As for `COc1cc(NC(=O)CSc2nnc(-c3cc(C)on3)o2)cc(OC)c1`, the inhibition is 9.9%.
In the case of `CC(=O)c1ccccc1C(=O)NCc1cccnc1`, the inhibition is -9.2%.
The result for `O=C1CCCCC1Sc1nnc(-c2ccc3c(c2)OCO3)o1` (stereo unspecified) reads 87.4% (active); that for `CN(C)S(=O)(=O)c1cccc(C(=O)OCC(=O)Nc2sccc2C#N)c1`, 5.6%.
The result for `Cc1ccc(C)c(NC(=O)CN(C)C(=O)CSC(C)C(=O)Nc2cc(C)on2)c1` (stereo unspecified) reads -0.8%; that for `O=C(N/N=C/c1ccc(O)cc1O)c1ccc(NC(=O)C2CCCCC2)cc1`, -73.3%.
The result for `NC(=O)Nc1ccc(C(=O)OCC(=O)N(Cc2ccccc2)C2CCS(=O)(=O)C2)cc1` (stereo unspecified) reads -20.7%; that for `COC(=O)c1ccccc1NC(=O)Nc1cc(C)ccn1`, -16.6%.
For the compound `O=C(Cn1ncc(Cl)c(Cl)c1=O)N1CCN(Cc2ccccc2)CC1`, the inhibition was 84.9% (active).
The result for `O=C(Nc1nncs1)c1cccc(S(=O)(=O)N2CCc3ccccc32)c1` reads -12.7%.
The result for `Cc1cc(C(=O)NC2CCCc3c2cnn3-c2cccc(C)c2C)no1` (stereo unspecified) reads 11.2%.
The result for `COc1ccc2nc(NC3=NC(c4ccccc4)CC(=O)N3)nc(C)c2c1` (stereo unspecified) reads -18.7%; that for `NC(=O)COc1cccc(/C=N/NC(=O)c2ccc(-n3cccc3)cc2)c1`, 39.2% (active).
On to `Cc1nc2ccccn2c1C(=O)N=Nc1c(O)n(CCC(C)C)c2ccccc12`, for which the inhibition is 92% (active).
The result for `CC(NC(=O)/C(C#N)=C/c1ccco1)c1ccccc1` (stereo unspecified) reads -8.1%; that for `CS(=O)(=O)c1nc(-c2ccccc2)cc(-c2ccccc2)c1C#N`, 68.3% (active); that for `COc1ccc(/C(C)=N/NC(=O)c2sccc2-n2cccc2)cc1`, -58.2%.
The result for `CCOc1ccc(C(=O)/C=C/c2ccc(OC)c(OC)c2)cc1` reads 51.4%.
As for `Cc1cccc(Nc2nc3c(s2)CCCC3)c1`, the inhibition is -49.8%.
For the compound `C=CCNc1nc(Nc2ccc(OC)cc2)nc(OCC)n1`, the inhibition was -7.5%.
Turning to `CN(Cc1ccccc1)C(=O)c1cc(=O)[nH]c2ccccc12`, the inhibition was 6.3%.
On to `COc1ccc(NC(=O)c2cc(S(=O)(=O)N(Cc3ccccc3)c3ccccc3)ccc2Cl)cn1`, for which the inhibition was 10.8%.
The result for `O=C(NCCNC(=O)c1ccccc1)c1ccccc1` reads -9.5%; that for `NC(=O)c1ccc(NC(=O)c2ccc(CN3CCOCC3)cc2)cc1`, -20.3%; that for `CSCCC(NC(=O)c1cccc(C)c1)C(=O)Nc1sccc1C(N)=O` (stereo unspecified), 68.6% (active).
The result for `CC(C)CC(=O)NC(C)C(c1cccs1)N1CCOCC1` (stereo unspecified) reads -10.9%.
As for `COc1cc(SC)ccc1C(=O)Nc1ncc(C)s1`, the inhibition was 82.7% (active).
The result for `COCCn1c(SCC(=O)NCC2CCCO2)nc2c(c1=O)SCC2` (stereo unspecified) reads -12.5%.
The result for `CCOC(=O)N1CCN(S(=O)(=O)N2CCCC(C(=O)NCCc3ccccc3)C2)CC1` (stereo unspecified) reads -26.5%; that for `CC1CCN(C(=O)c2ccccc2NC(=O)c2cccc(S(=O)(=O)N(C)C)c2)CC1`, -46.2%; that for `N#Cc1ccc(Oc2ccc(-c3nc4ccccc4nc3-c3ccccc3)cc2)cc1C#N`, 3.3%.
The result for `Nc1nc(CCl)nc(Nc2ccccc2)n1` reads 36.6%; that for `COc1ccc2ccccc2c1CNCc1ccc(C)cc1`, -32.1%.
As for `COC(=O)c1ccc(N/N=C/c2cc([N+](=O)[O-])cc(OC)c2O)cc1`, the inhibition was -49.6%.
The result for `O=C(Nc1nc2ccccc2n1CCOc1ccccc1)c1ccco1` reads 35.8%.
Turning to `CC(=O)c1c(C)[nH]c(C(=O)OCC(=O)NCCc2ccc(F)cc2)c1C`, the inhibition is -0.8%.
For the compound `CCOc1ccc(CC2NCCc3cc(OCC)c(OCC)cc32)cc1OCC` (stereo unspecified), the inhibition is -27.9%.
Take `Cc1cc(NC(=O)OC2CCCCC2)ccc1[N+](=O)[O-]`: the inhibition was -54.1%.
The result for `O=c1[nH]cnc2c1sc1nc3c(c(-c4ccc(Cl)cc4)c12)CCC3` reads 78.1% (active); that for `CC1=CC(C)(C)N2C(=O)C3(C(C#N)=C(N)Oc4cc(C)oc(=O)c43)c3cccc1c32` (stereo unspecified), -1.1%.
For the compound `O=C(NCc1ccncc1)c1ccc(Oc2ccccc2)cc1`, the inhibition is 18.9%.
As for `O=C(N/N=C/c1cccs1)c1cc(-c2ccncc2)nc2ccccc12`, the inhibition was 4.8%.
The result for `COc1ccc(/C=C2\CCC(C3CCCC3)C2=O)cc1Cn1nc(C)cc1C` (stereo unspecified) reads 26.4%.
The result for `COc1cc(/C=C(/C#N)c2nc(-c3cc4ccccc4oc3=O)cs2)cc([N+](=O)[O-])c1O` reads 6.6%; that for `CC(=O)Nc1ccc(NC(=O)CSc2nc3nc(-c4cccs4)cc(C(F)(F)F)c3c(=O)[nH]2)cc1`, -6.3%.
On to `O=C(O)COc1ccc(Br)cc1C(c1c(C(=O)O)[nH]c2ccccc12)c1c(C(=O)O)[nH]c2ccccc12`, for which the inhibition is -18.7%.
The result for `CCOC(=O)C1(CC)NC(c2ccc(OC)c(OC)c2)C2C(=O)N(c3cccc(C(C)=O)c3)C(=O)C21` (stereo unspecified) reads -2.3%; that for `Cc1nn(Cc2c(F)c(F)c(F)c(F)c2F)c(C)c1NC(=O)c1c([N+](=O)[O-])c(C)nn1C`, 10.1%.
The result for `CCC(C)c1ccc(OCC(=O)NNC(=O)C2CCCCC2)cc1` (stereo unspecified) reads -4.3%; that for `O=NN(CCc1ccncc1)c1ccc(OCc2ccccc2)cc1`, 43.7% (active); that for `CNc1nc2ccccc2n1N`, 47%.
For `CCCOc1ccc2cc(-c3ccccn3)c(=O)oc2c1`, the inhibition was 41.1%.
On to `CCN(C(=O)Cn1c(=O)oc2ccccc21)c1cccc(C)c1`, for which the inhibition was 2.1%.
As for `O=C(Nc1ccc(OCC(F)(F)C(F)F)c(C(F)(F)F)c1)c1ccccc1O`, the inhibition was 77.1% (active).
Consider `O=C(O)c1cccc(NC(=O)c2cc(NC(=O)c3ccccc3)cc(NC(=O)c3ccccc3)c2)c1`, for which the inhibition was 12.6%.
Consider `CCOC(=O)C1=C(O)c2ccccc2C(=O)/C1=C\c1ccc(CC)cc1`, for which the inhibition is 15.2%.
The result for `O=C1ON=C(c2ccccc2)/C1=C/c1ccc(-c2ccccc2[N+](=O)[O-])o1` reads 46.2%; that for `CC(CC(=O)Nc1ccc(S(=O)(=O)Nc2ncccn2)cc1)c1ccccc1` (stereo unspecified), -22.5%; that for `O=C(CNS(=O)(=O)c1ccc(Br)cc1)Nc1ccc2c(c1)OCCO2`, -27.7%.
On to `CN1CCN(/N=C/c2ccc(N(C)c3ccccc3)cc2)CC1`, for which the inhibition is -6.9%.
As for `N/C(=N\OC(=O)c1ccccc1)c1ccccn1`, the inhibition is 18.4%.
On to `Oc1c(Br)cc(Br)cc1/C=N/NC(=S)N[C@H]1CC2C=CC1C2` (stereo partly specified), for which the inhibition is 47.8% (active).
Consider `COc1ccc(/C=N/NC(=O)c2cc(C(C)(C)C)[nH]n2)cc1COc1ccc(F)cc1F`, for which the inhibition was 44.1% (active).
With `CCN(C(=O)CSc1nncs1)c1c(N)n(Cc2ccccc2)c(=O)[nH]c1=O`, the inhibition is 4.6%.
On to `Oc1c(C=NCc2ccc(F)cc2)[nH]c2ccc(Br)c(Cl)c12`, for which the inhibition is -16.1%.
The result for `CC(C)(Cc1ccc(O)cc1)NC(=O)c1ccccc1` reads 43.7%; that for `O=c1c2c3c(sc2nc2n1CCC2)CCCCC3`, -41%.
Consider `CCn1c(=N)n(CC(=O)C(C)(C)C)c2ccccc21`, for which the inhibition was 1.2%.
Take `COc1ccccc1NS(=O)(=O)c1cc(NC(=O)c2ccc3ccccc3n2)ccc1Cl`: the inhibition was -24.5%.
Take `Cc1nc2cc(-c3ccccc3)sc2c(=O)n1N`: the inhibition is 95.4% (active).
The result for `CN(C)S(=O)(=O)c1cccc(NC(=S)N/N=C/c2cc(Br)ccc2O)c1` reads -11.2%.
